{"source": "paper PMC4336329", "about": "(PLoS ONE, 2015)", "note": "The campaign covered roughly 310,000 compounds. About 14,000 (4.5%) showed an effect of 50% or more. Effects have a minus sign here. This excerpt belongs to a sample that is enriched for strong results.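 Also: peak tail current of the secondary pulse compared with the same well before compound.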"}
{"target": "human ether-à-go-go-related gene (hERG) potassium channel (human, UniProt Q12809)", "sequence (Q12809 whole entry, looked up)": "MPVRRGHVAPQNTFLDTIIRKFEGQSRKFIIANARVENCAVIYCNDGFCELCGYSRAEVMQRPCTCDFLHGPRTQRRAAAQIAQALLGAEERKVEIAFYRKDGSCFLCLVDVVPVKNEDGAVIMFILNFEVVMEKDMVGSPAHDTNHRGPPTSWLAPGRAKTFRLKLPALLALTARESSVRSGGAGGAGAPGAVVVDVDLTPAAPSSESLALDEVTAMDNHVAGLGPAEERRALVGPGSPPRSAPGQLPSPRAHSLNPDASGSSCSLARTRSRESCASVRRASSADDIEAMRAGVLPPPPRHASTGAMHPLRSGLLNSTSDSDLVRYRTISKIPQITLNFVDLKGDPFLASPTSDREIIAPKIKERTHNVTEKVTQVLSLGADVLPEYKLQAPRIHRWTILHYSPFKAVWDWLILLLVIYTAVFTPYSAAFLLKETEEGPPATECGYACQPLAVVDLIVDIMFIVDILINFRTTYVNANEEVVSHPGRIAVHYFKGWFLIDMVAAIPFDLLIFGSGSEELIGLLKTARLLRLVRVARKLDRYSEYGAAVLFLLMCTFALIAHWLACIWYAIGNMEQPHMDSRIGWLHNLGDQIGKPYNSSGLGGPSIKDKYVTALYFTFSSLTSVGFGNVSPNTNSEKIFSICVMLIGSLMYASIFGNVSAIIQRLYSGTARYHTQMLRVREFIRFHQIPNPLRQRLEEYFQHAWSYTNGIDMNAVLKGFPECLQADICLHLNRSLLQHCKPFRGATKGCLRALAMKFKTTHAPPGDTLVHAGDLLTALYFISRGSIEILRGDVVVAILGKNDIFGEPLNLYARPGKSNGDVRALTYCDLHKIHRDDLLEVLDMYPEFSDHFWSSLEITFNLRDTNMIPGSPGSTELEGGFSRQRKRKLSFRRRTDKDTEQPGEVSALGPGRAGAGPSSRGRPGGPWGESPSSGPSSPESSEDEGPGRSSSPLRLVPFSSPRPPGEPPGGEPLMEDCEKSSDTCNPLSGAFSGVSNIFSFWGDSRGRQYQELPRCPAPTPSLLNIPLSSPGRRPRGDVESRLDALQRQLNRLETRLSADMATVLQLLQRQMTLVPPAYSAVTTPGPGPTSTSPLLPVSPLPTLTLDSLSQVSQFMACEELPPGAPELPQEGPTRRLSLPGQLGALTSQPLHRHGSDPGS", "experiment": "primary screen, population patch clamp on CHO cells stably expressing hERG; higher = less effect of the substance", "description": "Briefly, Chinese hamster ovary (CHO) cells stably expressing the hERG channel were dislodged from tissue culture flasks and dispensed into PPC plates. […] During the recording, background leak currents were estimated by a 100 ms step to -80 mV from an initial holding potential of -70 mV and subtracted from the subsequent current measurement. The campaign was conducted in two phases using slight differences in recording protocol. In the first phase, the initial voltage pulse used a 100 ms step to -30 mV from a holding potential of -70 mV, a 2 s conditioning step to +25 mV, and a 2 s test step to -30 mV. During the second phase of the screen, the potential during the conditioning step was raised to +45 mV. In both phases of the campaign, a secondary voltage pulse was applied using the same parameters as the second phase initial pulse. The initial and secondary pulses were applied in the absence of compound, and upon application of 1 μM and 10 μM test concentrations. […]", "units": {"hERG current change (%, negative = inhibition) at 10uM": "%"}}
{"smiles": "Cc1cc(C)c2nc(N3CCC(C(=O)NCCCN4CCCC4=O)CC3)sc2c1", "hERG current change (%, negative = inhibition) at 10uM": -25.5}
{"smiles": "CC(Sc1nnc(-c2cccs2)n1Cc1ccccc1)C(=O)NCc1ccc2c(c1)OCO2", "note": "(stereo not drawn)", "hERG current change (%, negative = inhibition) at 10uM": -55.9}
{"smiles": "O=C(CSc1nnc2ccc(-c3cccnc3)nn12)Nc1ccccc1", "hERG current change (%, negative = inhibition) at 10uM": -50.6}
{"smiles": "COC(=O)c1cccc(Oc2cccc(Cl)n2)c1", "hERG current change (%, negative = inhibition) at 10uM": 14.7}
{"smiles": "O=C1C=C(c2ccc3c(c2)OCO3)C[C@@H](c2ccc(Cl)cc2)C1", "hERG current change (%, negative = inhibition) at 10uM": 5.86}
{"smiles": "O=C(COc1ccccc1)N(Cc1cc2ccccc2[nH]c1=O)CC1CCCO1", "note": "(stereo not drawn)", "hERG current change (%, negative = inhibition) at 10uM": -1.24}
{"smiles": "O=C(COc1ccc2c3c(c(=O)oc2c1)CCCC3)NC(Cc1ccc(Cl)cc1)C(=O)O", "note": "(stereo not drawn)", "hERG current change (%, negative = inhibition) at 10uM": 5.92}
{"smiles": "CN(Cc1ccccc1)C(=O)c1ccc(NC(=O)c2ccccc2)cc1", "hERG current change (%, negative = inhibition) at 10uM": -59.9}
{"smiles": "CCn1c(SCC(=O)NC2CCCc3ccccc32)nnc1-c1cccs1", "note": "(stereo not drawn)", "hERG current change (%, negative = inhibition) at 10uM": -24.6}
{"smiles": "COc1ccccc1CN1CCC(CNS(=O)(=O)c2cc(-c3onc(C)c3C)ccc2OC)CC1", "hERG current change (%, negative = inhibition) at 10uM": -76.7}
{"smiles": "Cc1ccc(/C=N/NC(=O)CSc2nnc(-c3ccccc3)n2-c2ccc(Cl)cc2)o1", "hERG current change (%, negative = inhibition) at 10uM": -21.8}
{"smiles": "CCOC(=O)c1c(NC(=O)C2C3CCC(O3)C2C(=O)O)sc2c1CCC(CC)C2", "note": "(stereo not drawn)", "hERG current change (%, negative = inhibition) at 10uM": -21.1}
{"smiles": "CCN(Cc1ccc(OC)c(COC)c1)CC1CCCN(CCc2cccc(F)c2)C1", "note": "(stereo not drawn)", "hERG current change (%, negative = inhibition) at 10uM": -67.7}
{"smiles": "Cc1ccc(-c2csc3ncn(CC(=O)N4CCOCC4)c(=O)c23)cc1C", "hERG current change (%, negative = inhibition) at 10uM": -5.43}
{"smiles": "COc1ccccc1C(=O)NCCC(=O)NCC(c1ccccc1OC)N1CCCC1", "note": "(stereo not drawn)", "hERG current change (%, negative = inhibition) at 10uM": 29.8}
{"smiles": "Cc1ccc(C(=O)Nc2cc(C)c(OCC(=O)N3CCOCC3)c(C)c2)cc1", "hERG current change (%, negative = inhibition) at 10uM": -11.3}
{"smiles": "O=C1c2ccccc2-c2c1cccc2C(=O)N1CCCCC1", "hERG current change (%, negative = inhibition) at 10uM": -22.3}
{"smiles": "COC(=O)c1cc(-c2ccccc2)n(CCN)c1C.Cl", "hERG current change (%, negative = inhibition) at 10uM": -3.56}
{"smiles": "Cc1ccc(C)c(OCC(O)CN2C(C)CCCC2C)c1.Cl", "note": "(stereo not drawn)", "hERG current change (%, negative = inhibition) at 10uM": -67.9}
{"smiles": "COc1cccc(NC(=O)CCS(=O)(=O)c2cccs2)c1", "hERG current change (%, negative = inhibition) at 10uM": 14}
{"smiles": "COc1cc2c(C(=O)NCCCN3CCN(c4cccc(Cl)c4)CC3)cn(C)c(=O)c2cc1OC", "hERG current change (%, negative = inhibition) at 10uM": -46}
{"smiles": "CC(C)=CC(=O)OCC(=O)Nc1cc([N+](=O)[O-])ccc1F", "hERG current change (%, negative = inhibition) at 10uM": 0.461}
{"smiles": "Cc1onc(-c2ccccc2)c1NC(=O)N(CCC(=O)O)Cc1ccccc1", "hERG current change (%, negative = inhibition) at 10uM": 2.16}
{"smiles": "COc1ccccc1N1CCN(Cc2ccc(OC)c3ccccc23)CC1", "hERG current change (%, negative = inhibition) at 10uM": -5.46}
